The record followed here is PubChem BioAssay (NCI).

About 83,000 compounds went through this panel and 20% of them were active in at least one assay; those are over-represented in the sample as a whole.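 Results are percent growth after 48 hours of single-concentration exposure. 100 means growth as in untreated cells, lower positive values show inhibition; negative values down to -100 show cell death.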 Unmarked numbers belong to inactive results. Calls of active or inactive are those of the source. Rule for the calls: active = growth percent below 10; inactive = the rest.

The test concerns HL-60(TB) leukemia. The test can be described thus: NCI-60 one-dose screen, 48 h (100 = growth as untreated, 0 = no growth, -100 = all killed). The settings on record: 10 µM unless noted.
Regarding `Nc1ccc(S(=O)(=O)O)c2ccc(N=Nc3ccc(N=Nc4ccc(S(=O)(=O)O)cc4)c4ccccc34)c(O)c12`, the growth is 70.5%.
With `O=c1c2cc(-c3ccccc3)sc2nc2sc(-c3ccccc3)nn12` the figure was 96.4%; with `Cc1ccc(-c2nc(/C=C3/C(=O)Nc4ccccc43)c3ccccn23)cc1`, 113%.
Regarding `COc1ccc(-c2nnc3n(C)c(=O)c4ccccc4n23)cc1N`, the growth was -22.8% (active).
Take `C=C1C(=O)O[C@H]2[C@H]1CC/C(COC(=O)Nc1nc3ccccc3[nH]1)=C\CC[C@@]1(C)O[C@@H]21`: the growth is 5.13% (active).
As to `CC(=O)[C@@H]1CCC=C2CC[C@]3(C)[C@@H](CC[C@@H]4[C@@]5(C)CCCNC(C)(C)[C@@H]5CC[C@]43C)[C@H]21`, the growth is -12.3% (active).
As to `CCC(=C(c1ccc(OCCN2CCCC2)cc1)c1ccc(OCCN2CCCC2)cc1)c1ccc(Cl)cc1`, the growth is -52.5% (active).
With `CCOC(=O)c1ccc(Nc2sc(C(=O)c3ccc(Br)cc3)c(N)c2C#N)cc1` the figure was -2.85% (active); with `O=C1Nc2c(ccc(Cl)c2Cl)/C1=C/c1ccc(F)cc1`, 71.4%; with `CCC(CC)C(=O)OC(C)COc1ccc(C(C)(C)C)cc1` (centres undefined), 104%.
`CC(C)(C)CC(C)(C)c1ccc(OCCOCCSC(=N)N)cc1`: the growth is -51.7% (active).
`N/C(=C\C(=O)n1nc(-c2ccccc2)cc1N)c1ccccc1`: the growth is 1.71% (active).
`CCN(CC)c1ccc2c(c1)Oc1nc(N)c(C#N)c(N)c1C2Sc1ccc(OC)cc1` (centres undefined): the growth is -16.6% (active).
Turning to `O=C(CCCn1c2c(sc3ccccc32)c(=O)n2nnc(-c3ccccc3)c12)NCCc1cnc[nH]1`, the growth was 82.4%.
